Measured values from PubChem BioAssay AID2014 (Sanford-Burnham Center for Chemical Genomics, 2009).
The whole screen tested about 290,000 compounds, of which about 3,000 (1%) were called active. The sample holds actives, similar compounds and a random draw of the others, so the mix is not that of the screen. No rule for the calls is given here.

Target: Polyadenylate-binding protein 1 (Homo sapiens) (UniProt P11940)
Test: blockers of PABP interaction with poly(A) – biochemical, fluorescence polarization, uHTS, primary screen (AID 2014);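 also: calls also rest on retests at 20 µM and on dose response follow-up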
Conditions: PABP-poly(A) RNA binding, stronger effect = higher value

Polyadenylate-binding protein 1 (Homo sapiens), sequence (P11940 whole entry, looked up): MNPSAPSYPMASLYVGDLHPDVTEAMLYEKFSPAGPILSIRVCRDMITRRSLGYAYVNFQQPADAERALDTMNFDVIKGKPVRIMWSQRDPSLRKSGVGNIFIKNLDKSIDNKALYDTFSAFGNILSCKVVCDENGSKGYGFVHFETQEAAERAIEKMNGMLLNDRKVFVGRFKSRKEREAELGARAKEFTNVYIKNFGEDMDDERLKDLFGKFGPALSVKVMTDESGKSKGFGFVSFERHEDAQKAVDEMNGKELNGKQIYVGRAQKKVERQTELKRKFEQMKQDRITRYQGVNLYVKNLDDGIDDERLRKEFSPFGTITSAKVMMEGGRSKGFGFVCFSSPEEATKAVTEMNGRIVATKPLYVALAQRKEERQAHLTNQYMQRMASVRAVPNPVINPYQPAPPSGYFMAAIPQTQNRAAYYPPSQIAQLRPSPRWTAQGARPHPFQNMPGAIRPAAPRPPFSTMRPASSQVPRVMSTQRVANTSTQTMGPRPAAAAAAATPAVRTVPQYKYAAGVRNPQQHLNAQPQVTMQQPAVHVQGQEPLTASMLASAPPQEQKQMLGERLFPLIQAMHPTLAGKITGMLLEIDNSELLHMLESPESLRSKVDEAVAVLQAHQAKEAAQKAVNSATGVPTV

| SMILES | inhibition (at 35 µM) | inhibition (confirmation repeats, at 20 µM) |
| --- | --- | --- |
| CCCCOC(=O)Cn1c(=O)n(CC(=O)OCCCC)c2cc(C)ccc21 | -8.1% (inactive) | – |
| O=C(NCCCc1ccccc1)C(=O)NCC1OCCN1S(=O)(=O)c1ccccc1 (configuration not stated) | 10.1% (inactive) | – |
| CCc1nnc(NC(=O)c2nc3nccc(C)n3n2)s1 | -2.3% (inactive) | – |
| Cc1cccc(C(=O)N2CCCC(Nc3ccc(C(C)C)cc3)C2)n1 (configuration not stated) | 6.3% (inactive) | – |
| COc1cc(/C=C(/NC(=O)c2ccccc2)C(=O)Nc2cccc(O)c2)c([N+](=O)[O-])cc1OC | -0.9% (inactive) | – |
| Cc1ccc(C)c(C(C)NC(=O)C2CCCO2)c1 (configuration not stated) | 102% (active) | – |
| CC(=O)c1ccc(S(=O)(=O)Nc2ccc(C(=O)NCC(c3ccccc3)N(C)C)cc2)cc1 (configuration not stated) | 12.7% (inactive) | – |
| Cc1ccc(-n2ncc3c2CC(C)(C)CC3NC(=O)CCc2cnn(C)c2)cc1 (configuration not stated) | 54.6% (inactive) | 27.1% |
| CCOC(=O)c1ccccc1NC(=O)COC(=O)CCC(=O)N1CCOCC1 | -1.1% (inactive) | – |
| O=C(N/N=C/c1ccc([N+](=O)[O-])o1)c1cccc(S(=O)(=O)N2CCOCC2)c1 | -5% (inactive) | 12.9% |
| Cc1nc(N)nc(SCc2ccc([N+](=O)[O-])cc2)c1N | 7.3% (inactive) | – |
| COCc1cc(C)n(CC(=O)NCC2CCCO2)c(=O)c1C#N (configuration not stated) | -1.9% (inactive) | – |
| CC(=O)Nc1ccc(/C=N/Nc2ccc(C(=O)c3c(C)cc4ccccn34)cc2[N+](=O)[O-])cc1 | 9% (inactive) | – |
| Cc1cccc2c1cnn2C(=O)CCC(=O)NC1CCCCC1 | -10.3% (inactive) | – |
| CCc1nc2cccnc2n1-c1ccc(C(=O)O)cc1 | 73.7% (active) | 87.5% |
| COc1ccc(NS(=O)(=O)c2cc(NC(=O)C3CCCCC3)ccc2N2CCOCC2)cc1 | 67.6% (active) | 92.5% |
| O=C(CCN1CCCO1)N1CCCC(N2CCN(c3cccc(C(F)(F)F)c3)CC2)C1 (configuration not stated) | -17.5% (inactive) | – |
| O=C(/C=C/c1ccco1)NC(=S)N1CCCCC1 | 1.1% (inactive) | – |
| COc1cccc(NC(=O)N2CCCC2C(=O)NC2CCCCC2)c1 (configuration not stated) | -0.6% (inactive) | – |
| O=C(CN1CCCC1)N1CCN(c2ccccc2)CC1 | 0.4% (inactive) | – |
| O=C(COC(=O)C12CC3CC(CC(C3)C1)C2)NCc1ccco1 | 26% (active) | 62.4% |
| C=CCNc1nnc(C)c2ccccc12 | -0.7% (inactive) | – |
| C[N+](C)(C)CCNC(=O)c1cc[n+](Cc2ccccc2)c(/C=N/O)c1 | 54.2% (active) | 73.1% |

| SMILES | inhibition (at 35 µM) | inhibition (confirmation repeats, at 20 µM) |
| --- | --- | --- |
| COc1ccc(C(=O)NCCNc2ccc([N+](=O)[O-])cn2)cc1 | -2.9% (inactive) | – |
| CCOc1ccc(N=Cc2c(O)n(-c3cccc(C)n3)c(=O)c3ccccc23)cc1 | -1.3% (inactive) | – |
| CC[C@H]1CN2CCc3cc(OC)c(OC)cc3[C@@H]2C[C@@H]1C[C@H]1NCCc2cc(OC)c(OC)cc21 | 1.5% (inactive) | – |
| COCCn1c(SCC(=O)Nc2nc(C)cs2)nnc1C(C)C | 2.9% (inactive) | – |
| COc1cc(C(=O)Nn2c(CC(C)C)nc3ccccc3c2=O)cc(OC)c1OC | 1.2% (inactive) | – |
| Cc1cc(NC(=O)c2ccc(F)cc2)ccc1NC(=O)c1ccco1 | 1.1% (inactive) | – |
| CC(C)Cc1nnc(NC(=O)CCc2ccccc2)s1 | -7.4% (inactive) | – |
| COc1ccccc1C1=Nc2cccc3cccc(c23)N1 | 65.3% (active) | 86.4% |
| O=C(CC(=O)Nc1ccc(Cl)c(Cl)c1)N/N=C/c1ccc(O)cc1 | 51.1% (active) | 59.9% |
| COc1cccc(NC(=O)CSc2nnc(Cc3ccc(OC)c(OC)c3)o2)c1 | 14.4% (inactive) | – |
| Cc1cc(/C=N/Nc2ccc([N+](=O)[O-])cn2)c(C)n1-c1cccc(C(=O)O)c1 | 50.3% (active) | – |
| O=c1[nH]c(=S)[nH]c2[nH]c(=S)[nH]c12 | 91.1% (active) | – |
| O=C(c1ccc(CS(=O)(=O)c2ccccc2)o1)N1CCN(c2ccccc2)CC1 | 28.3% (active) | 62.1% |
| COc1cc(CO)ccc1OCC(=O)Nc1cccc2ccccc12 | -6.9% (inactive) | – |
| CCCc1nc(-c2cc3cc(C)ccc3[nH]c2=O)no1 | 61.5% (active) | 60% |
| COc1ccc(NS(=O)(=O)c2ccc(F)cc2F)cn1 | 70.3% (active) | – |
| COc1ccc(CNC(=O)C(Cc2ccccc2)n2cccc2)cc1 (configuration not stated) | 9.5% (inactive) | – |
| CCc1nnc(NC(=O)Cc2cccs2)s1 | 10.4% (inactive) | – |
| Cc1cccc(C)c1NC(=O)CSc1nc2c([nH]1)c(=O)n(C)c(=O)n2C | 1% (inactive) | – |
| O=C(c1c(F)cccc1F)N1CCN(c2ncc(Br)cn2)CC1 | 0.7% (inactive) | – |
| CC(/C=N/NC(=O)c1cc(-c2ccc3ccccc3c2)n[nH]1)=C\c1ccco1 | 9.9% (inactive) | 8.9% |
| Cc1cccc(NS(=O)(=O)c2cc(Cl)ccc2Cl)n1 | -4.9% (inactive) | – |
| COc1cccc(C(=O)N/N=C(\C)c2cccc(NC(=O)c3ccc(F)cc3)c2)c1OC | -0.8% (inactive) | – |

| SMILES | inhibition (at 35 µM) | inhibition (confirmation repeats, at 20 µM) |
| --- | --- | --- |
| CCOc1ccc(-n2c(O)c(/C=N/Nc3nc(C)cc(C)n3)c3ccccc3c2=O)cc1 | 9% (inactive) | – |
| O=C1CCN(CCc2ccccc2)CCN1CCOc1ccccc1 | 7.2% (inactive) | – |
| CC(=O)NS(=O)(=O)c1ccc2c(c1)Cc1cc(S(=O)(=O)NC(C)=O)ccc1-2 | 6% (inactive) | – |
| Cc1ccc2cc(C)c(N3CCN(c4ccc(F)cc4)CC3)nc2c1 | -13.2% (inactive) | – |
| COCCn1c(N)c(N(Cc2ccccc2)C(=O)C2CCCCC2)c(=O)[nH]c1=O | 4.9% (inactive) | – |
| COc1ccc(C(=O)NC(C)c2nccs2)cc1OC1CCN(C(C)C)CC1 (configuration not stated) | 1.2% (inactive) | – |
| O=C(CN(c1ccc2c(c1)OCCO2)S(=O)(=O)c1ccccc1)Nc1ccc2c(c1)OCO2 | -3.5% (inactive) | – |
| O=C(/C=C/c1ccc([N+](=O)[O-])o1)NNC(=O)c1ccc(F)cc1 | 8.2% (inactive) | – |
| CCOC(=O)N1CCN(Cc2nc3cc(NC(=O)CC)ccc3n2CC)CC1 | 1.3% (inactive) | – |
| CCOC(=O)C1(Cc2cccc(OC)c2)CCCN(C(=O)CCSC)C1 (configuration not stated) | 15.2% (inactive) | – |
| CCC(CC)C(=O)N1CCN(c2cccc(C)c2C)CC1 | -1.2% (inactive) | – |
| Cc1cc(=O)n2[nH]c(-c3sccc3-n3c(C)ccc3C)cc2n1 | 31.1% (active) | 94.5% |
| CCOc1ccc(-n2cnnn2)cc1S(=O)(=O)N1CCC(C)CC1C (configuration not stated) | 74.4% (active) | 87.6% |
| CCOC(=O)CNC(=O)CSc1nc2cccnc2n1CC | 23.1% (inactive) | – |
| Cn1cc(CNC(=O)c2ccc(OC3CCN(Cc4ccccn4)CC3)cc2)cn1 | 9.6% (inactive) | – |
| CC1(C(=O)NCCc2c[nH]c3ccccc23)C=CC2(CCCCC2)N1C(=O)c1ccccc1 (configuration not stated) | 4.3% (inactive) | – |
| COc1ccc(C(O)(C2CCCCC2)C(CN2CCCC2)c2ccccc2)cc1 (configuration not stated) | 12.9% (inactive) | – |
| O=C(NCCCc1ccccc1)C1CCC(=O)N(CCc2ccc(Cl)cc2)C1 (configuration not stated) | 2.3% (inactive) | – |
| COc1ccc2[nH]c(=O)c(-c3noc(-c4ccc(F)cc4)n3)cc2c1 | 1.1% (inactive) | – |
| COc1ccc(Nc2cc(Cl)ccc2C(=O)O)cn1 | 72.3% (active) | 106% |
| CCN(CC)c1ccc2cc(C(N)=O)/c(=N\NC(=O)c3ccncc3)oc2c1 | 1.8% (inactive) | – |
| CN(C)CCN(C(=O)C1CCCCC1)c1nc2cc3c(cc2s1)OCO3 | 11% (inactive) | – |
| Cc1cc(NC(=O)CN2CCCC(C)C2)n(-c2nc3ccccc3s2)n1 (configuration not stated) | 5.3% (inactive) | – |

| SMILES | inhibition (at 35 µM) | inhibition (confirmation repeats, at 20 µM) |
| --- | --- | --- |
| CS(=O)(=O)C1=NN2C(=N)/C(=C\c3ccc(OCCOc4ccccc4)cc3)C(=O)N=C2S1 | 16.8% (inactive) | – |
| CNC(=S)N1CCC(NC(=O)C(Cc2ccc(F)cc2)NC(C)=O)CC1 (configuration not stated) | 63.2% (active) | – |
| Cc1ccc(CCCOC(=O)C[N+]2(C)CCCC2)cc1 | 2.4% (inactive) | – |
| COc1ccc(N(Cc2ccc(N(C)C)cc2)C(=O)c2ccc(S(C)(=O)=O)cc2)cc1 | -1.6% (inactive) | – |
| CC(C)=CCN1CCN(CCCc2ccccc2)CC1CCO (configuration not stated) | -4.3% (inactive) | – |
| COc1ccc(S(=O)(=O)Nc2ccc(F)cc2)c(C)c1C | -4.6% (inactive) | – |
| Cn1c(N)cc(-c2ccc(F)cc2)c(C#N)c1=O | 59.1% (active) | 69.9% |
| COc1cc(/C=C/C(=O)N2CCc3ccccc3C2)cc(OC)c1OC | 2.6% (inactive) | – |
| COC(OC)c1ccnc(SCc2ccccc2Cl)n1 | -6.4% (inactive) | – |
| CC(C)[C@H](NC(=O)N1CC(=O)Nc2ccccc21)C(=O)N[C@@H](Cc1c[nH]c2ccccc12)C(=O)O | -3.1% (inactive) | – |
| O=C(CCN1C(=O)[C@H]2CC=CC[C@H]2C1=O)NCc1nc(-c2ccccc2)no1 | 15.4% (inactive) | – |
| COc1ccccc1OC(C)C(=O)Nc1ccc(S(=O)(=O)Nc2nccs2)cc1 (configuration not stated) | 4.4% (inactive) | – |
| CCC(=O)Nc1ccc(S(=O)(=O)Nc2c(NC)c3ccccc3oc2=O)cc1 | 0.6% (inactive) | – |
| Cc1cc(=O)oc(C)c1C(=O)NCCN(C)Cc1ccccc1 | -13.8% (inactive) | – |
| COc1ccc(/C=N/OCc2ccccc2C#N)c(OC)c1 | 12.1% (inactive) | – |
| COc1ccc(Cc2nnc(NC(=O)Cc3cccs3)s2)cc1 | 72.4% (active) | – |
| COc1ccccc1NC(=O)c1cc(N2C(=O)C3C4CCC(C4)C3C2=O)ccc1Cl (configuration not stated) | 1.6% (inactive) | – |
| Cc1ccc(Nc2nc(C)cc(C)c2C(N)=O)cc1 | 3.4% (inactive) | – |
| NC(=O)COc1ccccc1C(=O)NC12CC3CC(CC(C3)C1)C2 | -0.3% (inactive) | – |
| O=C(CNC(=O)c1ccc(Br)o1)NCC1CCCO1 (configuration not stated) | -3.6% (inactive) | – |
| Cc1cccc2[nH]c(CN(C)C(=O)C3CCC(=O)N(CCc4ccccc4)C3)nc12 (configuration not stated) | -4.2% (inactive) | – |
| O=C(CC12CC3CC(CC(C3)C1)C2)NCc1ccco1 | -13.1% (inactive) | – |
| COc1ccc(Cl)cc1NC(=O)c1cccc(N2C(=O)C3CC=CCC3C2=O)c1 (configuration not stated) | -3.5% (inactive) | – |
